Laboratory results: article PMC5700166
Substitutions are numbered along the chain they refer to.

Experiments:
Assay in all cases: protein-binding microarray (PBM); PBM: ~300 nM protein, 6 mM HEPES pH 7.8, 80 mM KCl, 0.5 mM EDTA, 0.5 mM EGTA, 6% glycerol, 35 ng/ul poly-dIdC, 1% milk, 1 h, room temperature; Ap Aiptasia and Nv Nematostella (sea anemones) / Co Capsaspora / Aq Amphimedon (sponge) / Dm Drosophila / Hu human; RHD is the Rel homology domain; high values mean tight binding
Conditions in all cases: dsDNA, one strand shown
GST-Ap-NF-kB RHD = target: T1, GST-Ap-NF-kB RHD (Exaiptasia pallida (Aiptasia), UniProt A0A913YAJ5 2-422)
T1 sequence: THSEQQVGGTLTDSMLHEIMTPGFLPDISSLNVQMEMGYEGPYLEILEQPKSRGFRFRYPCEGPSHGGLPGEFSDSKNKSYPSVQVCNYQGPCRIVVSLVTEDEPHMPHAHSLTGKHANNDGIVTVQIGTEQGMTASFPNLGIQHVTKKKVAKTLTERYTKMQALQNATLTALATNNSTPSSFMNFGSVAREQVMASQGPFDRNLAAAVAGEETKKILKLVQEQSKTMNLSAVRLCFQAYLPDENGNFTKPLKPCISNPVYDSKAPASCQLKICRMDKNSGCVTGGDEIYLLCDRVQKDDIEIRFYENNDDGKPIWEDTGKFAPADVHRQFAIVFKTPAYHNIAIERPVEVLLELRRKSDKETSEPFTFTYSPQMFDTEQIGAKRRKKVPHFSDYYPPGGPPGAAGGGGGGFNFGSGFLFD

[1] = target: T2, GST-Nv-NF-kB (Cys allele) (Nematostella vectensis, UniProt E5G601 2-411)
T2 sequence: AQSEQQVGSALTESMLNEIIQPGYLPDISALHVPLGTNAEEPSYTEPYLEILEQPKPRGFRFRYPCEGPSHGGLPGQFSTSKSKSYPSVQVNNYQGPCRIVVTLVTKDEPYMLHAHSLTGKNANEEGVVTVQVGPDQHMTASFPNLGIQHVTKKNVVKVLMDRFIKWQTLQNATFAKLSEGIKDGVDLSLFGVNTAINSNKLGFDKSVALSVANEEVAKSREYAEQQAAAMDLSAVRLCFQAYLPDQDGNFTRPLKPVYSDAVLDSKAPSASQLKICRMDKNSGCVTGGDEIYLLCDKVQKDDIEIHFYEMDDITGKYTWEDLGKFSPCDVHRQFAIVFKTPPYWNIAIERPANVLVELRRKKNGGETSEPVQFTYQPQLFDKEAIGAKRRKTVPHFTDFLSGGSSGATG

[2] = target: T3, GST-Nv-NF-kB (Ser allele) (Nematostella vectensis, UniProt A7UNT2 2-411)
T3 sequence: T2 sequence with Q21R, C66S, S207N, E215Q, V217A, E225K, A268E, D399E

GST-Co-NF-kB = target: T4, GST-Co-NF-kB (Capsaspora owczarzaki, UniProt F1ARL5 200-546)
T4 sequence: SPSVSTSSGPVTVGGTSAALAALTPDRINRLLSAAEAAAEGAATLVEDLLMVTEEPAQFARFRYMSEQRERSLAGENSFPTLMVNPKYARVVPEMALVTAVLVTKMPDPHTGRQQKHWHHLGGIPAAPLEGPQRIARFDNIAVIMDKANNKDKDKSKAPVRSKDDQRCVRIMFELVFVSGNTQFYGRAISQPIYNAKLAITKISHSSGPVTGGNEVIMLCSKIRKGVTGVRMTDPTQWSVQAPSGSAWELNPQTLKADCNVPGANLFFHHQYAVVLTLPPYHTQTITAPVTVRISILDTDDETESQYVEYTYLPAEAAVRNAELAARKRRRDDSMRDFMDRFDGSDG

GST-Aq-NF-kB = target: T5, GST-Aq-NF-kB (Amphimedon queenslandica, UniProt A9Y5G7 2-389)
T5 sequence: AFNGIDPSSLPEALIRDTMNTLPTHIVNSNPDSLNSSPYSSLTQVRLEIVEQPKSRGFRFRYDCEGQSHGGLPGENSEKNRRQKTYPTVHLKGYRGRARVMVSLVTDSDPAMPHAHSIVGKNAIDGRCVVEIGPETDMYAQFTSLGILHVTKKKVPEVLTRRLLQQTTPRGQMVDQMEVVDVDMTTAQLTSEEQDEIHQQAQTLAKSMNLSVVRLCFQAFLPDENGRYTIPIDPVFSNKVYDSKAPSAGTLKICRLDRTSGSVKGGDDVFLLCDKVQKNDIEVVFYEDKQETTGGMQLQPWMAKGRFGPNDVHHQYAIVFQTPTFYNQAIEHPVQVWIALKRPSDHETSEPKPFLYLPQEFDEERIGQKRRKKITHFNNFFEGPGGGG

GST-Dm-Relish = target: T6, GST-Dm-Relish (Drosophila melanogaster, UniProt Q94527 99-473)
T6 sequence: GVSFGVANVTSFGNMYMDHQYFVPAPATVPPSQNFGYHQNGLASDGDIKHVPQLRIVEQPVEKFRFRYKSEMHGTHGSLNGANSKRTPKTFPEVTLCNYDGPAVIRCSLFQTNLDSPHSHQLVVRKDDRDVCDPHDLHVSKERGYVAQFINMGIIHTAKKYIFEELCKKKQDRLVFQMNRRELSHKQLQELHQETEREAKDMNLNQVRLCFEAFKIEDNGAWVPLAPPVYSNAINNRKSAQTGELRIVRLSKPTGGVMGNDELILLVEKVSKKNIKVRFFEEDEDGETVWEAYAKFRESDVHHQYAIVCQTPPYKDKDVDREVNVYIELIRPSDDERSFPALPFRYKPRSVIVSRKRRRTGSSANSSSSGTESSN

Row | Sequence | binding signal (GST-Ap-NF-kB RHD) [z-score] | binding signal [1] [z-score] | binding signal [2] [z-score] | binding signal (GST-Co-NF-kB) [z-score] | binding signal (GST-Aq-NF-kB) [z-score] | binding signal (GST-Dm-Relish) [z-score]
1 | CCGATTAACATCAGGGGGGGGTATGATGTTAATCGGGTCTTGATTCGCTTGACGCTGCTG | 5.02 | 2.75 | 3.75 | 5.96 | 4.39 | –
2 | CCGATTAACATCACATACCCCCCTGATGTTAATCGGGTCTTGATTCGCTTGACGCTGCTG | 4.69 | 3.25 | 3.69 | 3.97 | 3.91 | 3.92
3 | CCGATTAACATCAAAAGTTTCCCTGATGTTAATCGGGTCTTGATTCGCTTGACGCTGCTG | 5.05 | 7.19 | 6.7 | 6.99 | 7 | 4.85
4 | CCGATTAACATCAGGGGTAACACTGATGTTAATCGGGTCTTGATTCGCTTGACGCTGCTG | 1.82 | 1.03 | 1.27 | 4.28 | 2.5 | –
5 | CCGATTAACATCAACCAATTCCCTGATGTTAATCGGGTCTTGATTCGCTTGACGCTGCTG | 2.49 | 3.94 | 3.98 | 1.83 | 3.16 | –
6 | CCGATTAACATCAGGGGAACCTATGATGTTAATCGGGTCTTGATTCGCTTGACGCTGCTG | 6.11 | 6.27 | 7.41 | 5.66 | 4.46 | 4.09
7 | CCGATTAACATCAACGTGGGGCGTGATGTTAATCGGGTCTTGATTCGCTTGACGCTGCTG | 1.07 | 1.14 | 1.09 | 1.11 | 1.15 | –
8 | CCGATTAACATCACGGGGGGGAATGATGTTAATCGGGTCTTGATTCGCTTGACGCTGCTG | 6.98 | 5.54 | 6.1 | 9.46 | 5.91 | 5.39
9 | CCGATTAACATCACGGGGGGAAATGATGTTAATCGGGTCTTGATTCGCTTGACGCTGCTG | 6.31 | 6.61 | 7.51 | 11.2 | 5.52 | 4.78
10 | CCGATTAACATCACTTTCCCCCCTGATGTTAATCGGGTCTTGATTCGCTTGACGCTGCTG | 5.84 | 5.86 | 7.31 | 9.03 | 5.34 | 4.29
11 | CCGATTAACATCAGGGAAAATCATGATGTTAATCGGGTCTTGATTCGCTTGACGCTGCTG | 3.91 | 5.72 | 7.02 | 4.62 | 5.1 | 1.46
12 | CCGATTAACATCAGGGGAACTAATGATGTTAATCGGGTCTTGATTCGCTTGACGCTGCTG | 4.99 | 5.41 | 6.66 | 6.12 | 4.07 | 4.37
13 | CCGATTAACATCAGGGGATACCCTGATGTTAATCGGGTCTTGATTCGCTTGACGCTGCTG | 8.36 | 7.45 | 6.59 | 3.74 | 8.11 | 9.05
14 | CCGATTAACATCACCATTTTCCCTGATGTTAATCGGGTCTTGATTCGCTTGACGCTGCTG | 3.46 | 4.65 | 7.17 | 3.65 | 3.42 | 1.32
15 | CCGATTAACATCAAGCCCCCCCATGATGTTAATCGGGTCTTGATTCGCTTGACGCTGCTG | 4.83 | 3.07 | 3.1 | 3.51 | 3.85 | 3.97
16 | CCGATTAACATCAAATTCTCCCCTGATGTTAATCGGGTCTTGATTCGCTTGACGCTGCTG | 5.65 | 6.62 | 7.76 | 8.72 | 5.21 | 2.37
17 | CCGATTAACATCAAAGGGAATTCTGATGTTAATCGGGTCTTGATTCGCTTGACGCTGCTG | 4.72 | 7.1 | 6.91 | 2.97 | 5.65 | 4.04
18 | CCGATTAACATCAATCCCCCCCATGATGTTAATCGGGTCTTGATTCGCTTGACGCTGCTG | 7.7 | 5.57 | 4.56 | 6.68 | 4.81 | 5.46
19 | CCGATTAACATCAGGGAAGACGTTGATGTTAATCGGGTCTTGATTCGCTTGACGCTGCTG | 1.82 | 1.64 | 1.93 | 1.67 | 1.11 | –
20 | CCGATTAACATCACGTATTCCCCTGATGTTAATCGGGTCTTGATTCGCTTGACGCTGCTG | 7.14 | 7.75 | 7.86 | 6.56 | 5.55 | 4.86
21 | CCGATTAACATCACGATTTTCCCTGATGTTAATCGGGTCTTGATTCGCTTGACGCTGCTG | 3.77 | 5.64 | 7.32 | 4.9 | 4.47 | 1.65
